Measurements taken from PubChem BioAssay (Tox21).
Results filed as inconclusive are left out. Active and inactive are the calls of the source. The call rests on the fitted dose curve; in most records, active means well fitted activation curve with a large enough effect in the signal ratio in the repeat runs (not every such curve was filed as active); inconclusive means weak or mixed curves, or effect the other way; inactive means flat fitted curve, though single readings scatter; the % refers to the signal ratio.
On the % scale 0 is the no-effect control and ±100 the full control effect.

Assay: qHTS assay to identify small molecule agonists of the endoplasmic reticulum stress response signaling pathway (AID 1159516)
Details: ESRE-bla HeLa, ER stress beta-lactamase reporter, 5 h; series mostly up to 61 µM; activation: at the top concentration
Source text: National Center for Advancing Translational Sciences [NCATS]
NIH Chemical Genomics Center [NCGC]
U.S. Environmental Protection Agency [EPA]
National Institutes of Environmental Health Sciences [NIEHS]
National Toxicology Program [NTP]
U.S. Food and Drug Administration [FDA]
Endoplasmic Reticulum (ER) plays an important role in cellular signaling, protein folding/maturation, stress response, lipid biosynthesis, calcium storage and release etc. Under stress conditions, proteins in ER misfold or unfold, and leading to the expression of ER stress responsive genes. ER stress has been associated with a variety of pathophysiological conditions such as cancer, inflammation, neurodegenerative diseases, diabetes, ischemic heart disease etc. To identify the compounds that induce ER stress response, an ER stress reporter cell line, CellSensor ESRE-bla HeLa (Life Technologies, Carlsbad, CA) containing a beta-lactamase reporter gene under control of the Endoplasmic reticulum Stress Response Element (ESRE) was used to screen Tox21 10K compound library.
Tox21 Assay Protocol Summary:
ESRE-bla HeLa cells were dispensed at 1,500 cells/6 uL of assay medium per well into black wall/clear-bottom 1536-well plates using a Multidrop Combi (ThermoFisher Scientific, Waltham, MA) dispenser. After the assay plates were incubated at 37 C and 5% CO2 for an overnight, 23 nL of compounds dissolved in DMSO, positive controls or DMSO only was transferred to the assay plate by a Pintool station (Kalypsys, San Diego, CA). The assay plates were incubated at 37 C and 5% CO2 for 5 hr. One uL of LiveBLAzer B/G FRET substrate (Life Technologies) was added using a Flying Reagent Dispenser (Aurora Discovery, San Diego, CA) and the plates were incubated at room temperature for 2 hr. Fluorescence intensity (405 nm excitation, 460 nm and 530 nm emissions) was measured using an Envision plate reader (PerkinElmer, Shelton, CT).
With Cc1ccc2c(c1[N+](=O)[O-])C(=O)c1ccccc1C2=O the “activation” value was -1.43% (inactive).
With CCCCCCC(O)CCOC(C)=O (stereo not given) the “activation” value was -0.739% [at 216 µM] (inactive).
For CCC1CCC(CCC(=O)O)C1 (stereo not given), the “activation” value was -4.7% [at 78.8 µM] (inactive).
For Cc1cc([N+](=O)[O-])ccc1N, the “activation” value was -2.58% (inactive).
For Nc1c(Cl)cc(Cl)cc1[N+](=O)[O-], the “activation” value was -5.73% (inactive).
For CC(C)Cc1ccc(CC(=O)O)cc1, the “activation” value was 3.08% (inactive).
In the case of CC(=O)OCC(=O)[C@@]1(OC(C)=O)[C@@H](C)C[C@H]2[C@@H]3C[C@H](F)C4=CC(=O)C=C[C@]4(C)[C@@]3(F)[C@@H](O)C[C@@]21C, the “activation” value is reported as -0.533% (inactive).
For ClC1=C(Cl)C1(Cl)Cl, the “activation” value was -1.38% [at 78.8 µM] (inactive).
With CC1CCc2nccnc21 (stereo not given) the “activation” value was 0.586% (inactive).
For CC(C)(C(=O)c1cccnc1)c1cccnc1, the “activation” value was 1.32% (inactive).
In the case of COc1cc(C(C)=O)ccc1OCCCN1CCC(c2noc3cc(F)ccc23)CC1, the “activation” value is reported as 0.975% (inactive).
In the case of CC(C)C1CCC(C(=O)N[C@H](Cc2ccccc2)C(=O)O)CC1 (stereo not given in full), the “activation” value is reported as -5.59% (inactive).
In the case of C=C(C)C(=O)OCCC(F)(F)C(F)(F)C(F)(F)C(F)(F)C(F)(F)C(F)(F)F, the “activation” value is reported as 1.34% (inactive).
In the case of O=CNNC=O, the “activation” value is reported as -3.89% [at 78.8 µM] (inactive).
For CC(C)C(=O)OCCOc1ccccc1, the “activation” value was -1.82% (inactive).
In the case of CCCCCCCCCCCSCC(=O)O, the “activation” value is reported as 3.67% (inactive).
In the case of CCCOC(=O)c1c(Cl)c(Cl)c(Cl)c(Cl)c1C(=O)OCCC, the “activation” value is reported as 2.39% (inactive).
For O=c1[nH]c2cc(C(F)(F)F)c(N3CCOCC3)cc2n(CP(=O)(O)O)c1=O, the “activation” value was 3.13% (inactive).
With Cc1ccc(Nc2c(F)cccc2Cl)c(CC(=O)O)c1 the “activation” value was 0.827% (inactive).
For CCN(Cc1cccc(S(=O)(=O)O)c1)c1ccc(C(=C2C=CC(=[N+](CC)Cc3cccc(S(=O)(=O)O)c3)C=C2)c2ccccc2S(=O)(=O)[O-])cc1, the “activation” value was 0.993% (inactive).
With C/C(C=O)=C\c1ccccc1 the “activation” value was -4.6% (inactive).
With CCC(C)(C)C(=O)O the “activation” value was 0.395% (inactive).
For CCOC(=O)C(C)O (stereo not given), the “activation” value was 1.79% [at 78.8 µM] (inactive).
In the case of COc1ccc(C(=O)NCc2ccc(OCCN(C)C)cc2)cc1OC, the “activation” value is reported as 0.0527% (inactive).
For CS(=O)(=O)c1ccc([C@@H](C[C@H]2CCC(=O)C2)C(=O)Nc2cnccn2)cc1Cl, the “activation” value was -2.37% (inactive).
For O=[N+]([O-])c1ccc2ncccc2c1, the “activation” value was -2.22% (inactive).
In the case of C=CCOC(=O)COCCC(C)C, the “activation” value is reported as 1.44% (inactive).
In the case of CSCC[C@H](NC(=O)[C@H](Cc1c[nH]c2ccccc12)NC(=O)CCNC(=O)OC(C)(C)C)C(=O)N[C@@H](CC(=O)O)C(=O)N[C@@H](Cc1ccccc1)C(N)=O, the “activation” value is reported as 0.972% (inactive).
In the case of O=C(O)CCC(=O)OC[C@@H](NC(=O)C(Cl)Cl)[C@H](O)c1ccc([N+](=O)[O-])cc1, the “activation” value is reported as 2.68% (inactive).
In the case of COC(C)(C)OC, the “activation” value is reported as -1.72% (inactive).
For CCN(CC)CCOc1ccccc1C(=O)CCc1ccccc1, the “activation” value was -0.5% (inactive).
For COc1ccc(C2C(=O)c3ccccc3C2=O)cc1, the “activation” value was -2.19% (inactive).
With CC1=C2[C@@H]([C@H](C)CC[C@H]2/C=C(\C)C(=O)O)[C@H](O)C1 the “activation” value was -0.0559% (inactive).
In the case of CC[C@H]1OC(=O)[C@H](C)[C@@H](O[C@H]2C[C@@](C)(OC)[C@@H](O)[C@H](C)O2)[C@H](C)[C@@H](O[C@@H]2O[C@H](C)C[C@H](N(C)C)[C@H]2O)[C@](C)(O)C[C@@H](C)C(=O)[C@H](C)[C@@H](O)[C@]1(C)O, the “activation” value is reported as 0.102% (inactive).
In the case of Nc1ccc(NC(=O)c2ccc(N)cc2)cc1, the “activation” value is reported as 0.687% (inactive).
In the case of CN1CCCN(C(c2ccccc2)c2ccc(Cl)cc2)CC1 (stereo not given), the “activation” value is reported as -4.24% (inactive).
For COC(OC)OC, the “activation” value was -3.78% (inactive).
For C=C(C)c1ccccc1, the “activation” value was -3.37% (inactive).
For CC(C)(O)c1coc(S(=O)(=O)NC(=O)Nc2c3c(cc4c2CCC4)CCC3)c1, the “activation” value was 7.03% (inactive).
In the case of CCSC(=O)N(CC)CC, the “activation” value is reported as -0.369% (inactive).
